# FLuc modulator = inhibits or activates purified firefly luciferase, miR-21 counter-screen. purified FLuc, Km substrates, luminescence inhibition. Potency, µM (doses to about 57.5 µM), hits mostly inhibitors. 360,000 tested, 6.9% active; further: nearly all actives have a fitted effect of over 55% in size
# Target sequence (P08659 whole entry, looked up): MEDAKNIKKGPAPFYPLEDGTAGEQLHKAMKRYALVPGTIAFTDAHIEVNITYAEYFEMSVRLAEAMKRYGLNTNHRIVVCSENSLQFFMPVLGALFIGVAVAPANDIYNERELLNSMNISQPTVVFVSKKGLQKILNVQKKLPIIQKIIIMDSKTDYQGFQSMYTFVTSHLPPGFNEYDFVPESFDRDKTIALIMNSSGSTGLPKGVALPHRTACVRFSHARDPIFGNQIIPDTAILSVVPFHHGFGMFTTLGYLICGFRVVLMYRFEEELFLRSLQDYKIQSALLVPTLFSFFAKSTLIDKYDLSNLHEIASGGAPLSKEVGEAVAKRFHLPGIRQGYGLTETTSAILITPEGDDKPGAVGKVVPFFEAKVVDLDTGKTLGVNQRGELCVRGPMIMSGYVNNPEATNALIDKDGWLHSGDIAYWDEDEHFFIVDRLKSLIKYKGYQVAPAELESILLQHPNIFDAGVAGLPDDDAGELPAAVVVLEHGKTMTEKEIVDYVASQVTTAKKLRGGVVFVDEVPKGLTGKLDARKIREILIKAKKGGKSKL
#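 Purified P. pyralis luciferase, 10 nM final, with Km-level 10 uM D-luciferin and 10 uM ATP in 50 mM Tris acetate pH 7.5, 10 mM Mg acetate, 0.01% Tween-20, 0.05% BSA; 6-point qHTS titration about 60 µM downward; luminescence read.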
# SMN2 splice up = increases expression of the SMN2 splice variant | HEK293 SMN2-luciferase splicing reporter, luminescence, 30-36 h | Potency, µM (highest dose often 46.1 µM), usual class: activators | 210,000 tested, 2.8% active; further: nearly all actives have a fitted effect of over 55% in size
#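 HEK293 cells carry an SMN2 minigene-luciferase reporter in which exon 7 inclusion puts luciferase in frame. Cells were seeded at 2000 cells/well, attached for 10-12 hours, then exposed to compounds for 30-36 hours at 37C before ONE-Glo luminescence.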
# ELG1 genotoxic = inducers of genotoxicity in HEK293T ELG1-luciferase cells. AID 504466. Potency, µM (top dose mostly 46 µM), actives largely listed as activators. HEK293T ELG1-luciferase reporter, luminescence, 16 h. 330,000 tested, 1.3% active; further: nearly all actives have a fitted effect of over 60% in size
#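 HEK293T cells expressing luciferase-tagged ELG1 were exposed to compound or DMSO vehicle for 16 hr at 37 °C and 5% CO2. Luciferase activity was then measured with ONE-Glo after 30 min at room temperature.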
# Rab9 promoter act = activators of Rab9 promoter; Potency, µM (doses to about 9.22 µM), hits mostly activators; Huh7 Rab9 promoter-luciferase reporter, luminescence, 24 h; 320,000 tested, 2.8% active; further: nearly all actives have a fitted effect of over 60% in size
#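 Quantitative HTS format; Huh7 Rab9-luciferase reporter cells (1500/well) receive compound 2 h post-plating, incubate 24 h at 37 °C, then get luciferase reagent for 10 min before luminescence reading.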
# NPC1 prom act = activates the NPC1 promoter; Huh7 NPC1 promoter luciferase reporter, 24 h; Potency, µM (series often up to 9.22 µM), hits mostly activators; 320,000 tested, 2.4% active; AID 485313; further: nearly all actives have a fitted effect of over 60% in size
#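 Huh7 cells stably carrying NPC1 promoter–luciferase, plated in Opti-MEM with 10% FBS for 2 h, were exposed to compound in DMSO for 24 h at 37 °C; luciferase reagent was added for 10 min and luminescence read.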
# ELG1 repair inh = ELG1-dependent DNA repair inhibition; 330,000 tested, 2.3% active; HEK293T ELG1-luciferase reporter, luminescence, 16 h; DNA damage induced by 5-fluorouridine; Potency, µM (series often up to 46.1 µM), hits mostly inhibitors; further: nearly all actives have a fitted effect of over 55% in size
#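 In this reporter screen, reduction of luminescence relative to DMSO vehicle indicated activity. Compounds and 5-fluorouridine were added together to 2,000 cells per well, incubated for 16 hr at 37 °C, then developed with ONE-Glo.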
# A number is an active result; i = inactive; ? = inconclusive; nt = no result shown; [ ] = another dose, or the depositor's remark. Compounds with a hit are over-represented: about 9.2% of the library has one in this group of screens. The call rests on the fitted dose curve; in most records, active means well fitted curve in the direction sought with a large enough effect; inconclusive means small, poorly fitted or top-dose-only effect, or another doubt; inactive means no such curve, though single readings can be large; an effect the other way counts as inactive or inconclusive.
SMILES,FLuc modulator,SMN2 splice up,ELG1 genotoxic,Rab9 promoter act,NPC1 prom act,ELG1 repair inh
Cc1ccc(Oc2ccc(S(=O)(=O)N3CCOCC3)cc2C(N)=O)cc1C,i,nt,i,i,i,i
Cc1nc2c(-c3ccc(F)cc3)cnn2c(N)c1-c1ccc(F)cc1,0.849µM,nt,1.16µM,0.562µM,0.447µM,?
COc1ccc(C(=O)N=c2sccn2C)cc1,16.9µM,?,?,?,?,?
O=C(CC(c1cccs1)N1Cc2ccccc2C1=O)Nc1cccc(F)c1 (centres undefined),i,nt,nt,nt,nt,nt
Cc1c(-c2cccc(NC(=O)Nc3ccccc3)c2)nc2ncccn12,19µM,nt,nt,nt,nt,nt
CC1=CC(=C(C#N)c2nc3ccccc3s2)C=C(C)N1Cc1ccco1,4.78µM,i,i,i,i,i
Cc1cccc(C)c1NC(=O)c1c(O)c2ccccc2[nH]c1=O,i,nt,i,i,i,i
CCOC(=O)c1c(SCC(=O)Nc2nc3ccc(C)cc3s2)nc(=O)[nH]c1C,i,nt,nt,nt,nt,nt
Cc1cc(C)n2cc(CSc3nc4cc(Cl)ccc4o3)nc2n1,i,i,i,i,i,i
COC(=O)c1ccccc1NC(=O)c1ccc2c(c1)CCN2S(C)(=O)=O,i,i,nt,nt,nt,nt
Cc1ccc(N2CCN(C(=O)c3c4c(nc5ccccc35)C(=O)N(C3CCCCC3)C4)CC2)c(C)c1,i,nt,nt,nt,nt,nt
O=c1c2cc3c(cc2n(Cc2ccc(F)cc2)c(=O)n1Cc1nc(-c2ccccc2)no1)OCO3,i,nt,nt,nt,nt,nt
O=C(NC(=S)Nc1ccccn1)c1ccc(-c2ccccc2)cc1,1.5µM,nt,?,0.28µM,0.11µM,?
Cc1noc(C)c1COC(=O)c1cccc(S(=O)(=O)N2CCOCC2)c1,i,nt,i,i,i,i
CC(=O)N1CCC(N(Cc2ccc(C)o2)C(=O)Nc2ccccc2F)CC1,i,nt,nt,nt,nt,nt
O=C(COC(=O)c1ccccc1O)Nc1ccc2ccccc2c1,nt,nt,i,nt,nt,?
Cn1c(=O)c2c(nc(Oc3cccc(O)c3)n2C)n(C)c1=O,i,nt,i,i,i,i
Cc1ccc(C2=NC(c3ccccc3)=Nc3ccc(Cl)cc3N2)cc1,10.7µM,i,nt,nt,nt,nt
COc1ccc(NC(=O)COc2cccc(-n3cnnn3)c2)cc1Cl,i,nt,i,i,i,?
CC(=O)c1c(C)[nH]c(C(=O)OCC(=O)Nc2ccc3c(c2)OCCO3)c1C,nt,nt,i,nt,nt,15µM
c1csc(-c2nc3ccccc3s2)c1,2.69µM,nt,?,3.55µM,2.51µM,?
COc1ccc(C2=NN(C(=O)COC(=O)c3ccc(NC(=O)CC#N)cc3)C(c3ccco3)C2)cc1 (centres undefined),i,nt,i,i,i,?
O=C1O/C(=C\c2ccccc2)c2ccccc21,12µM,i,i,i,i,i
CCCn1nc(C(=O)NC2CC2)c2ccccc2c1=O,i,nt,i,i,i,i
COc1ccc(-c2nn(-c3ccccc3)cc2/C=N/NC(=O)c2ccc(Br)o2)cc1,?,i,i,i,i,?
SMILES,FLuc modulator,SMN2 splice up,ELG1 genotoxic,Rab9 promoter act,NPC1 prom act,ELG1 repair inh
Cc1cccc(NC(=O)COC(=O)CC2CCCC2)c1C,?,nt,i,i,i,i
CCOC(=O)c1c(NC(=O)CN2CCN(C(=O)c3ccco3)CC2)sc(C(N)=O)c1C,i,i,i,i,i,23.1µM
COCCCNC(=O)c1sc2nc(C)c(C(=O)Nc3ccc(Cl)cc3)c(-c3ccc(Br)cc3)c2c1N,i,i,nt,nt,nt,nt
CCc1ccccc1Nc1cc(C(=O)NCc2ccccn2)c2ccccc2n1,17µM,i,i,i,i,?
CCOC(=O)C1=C(O)/C(=C\c2cc(C)n(-c3ccc(F)cc3)c2C)N=C1C,?,i,i,i,i,i
COC(=O)c1cccc(NC(=O)Nc2ccccc2OC)c1,12µM,nt,?,?,i,?
COc1ccccc1CN1CC(C(=O)NCCCc2ccc(F)cc2)CCC1=O (centres undefined),i,nt,i[9.26 µM],i,i,10µM
Cc1cccc(Nc2nc(-c3ccc(O)cc3O)cs2)n1,13µM,nt,?,4µM,3.2µM,?
O=C1c2ccccc2CN1CCSC(=S)N1CCOCC1,12µM,13µM,?,3.5µM,3.5µM,?

# High-throughput results (PubChem)
